The values that follow come from PubChem BioAssay AID463193 (University of Pittsburgh Molecular Library Screening Center, 2010).

About 1,900 (1%) of roughly 190,000 compounds were called active.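 The calls were made as follows: active = percentage of spot-positive cells more than 3 SD above its plate mean, without a fluorescence outlier flag or 80% toxicity; inconclusive = no clear call, values can overlap the other calls; inactive = the rest.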 For the sample, actives were picked, then their nearest neighbours and some compounds at random.

The assay can be described thus: GFP-LC3 puncta formation changes – imaging, high-content, MEF GFP-LC3, primary screen (AID 463193).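 As to % cells with GFP-LC3 spots: spot-positive cell cutoff set from DMSO-treated cells.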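 As to toxicity: cell loss after 18 h compound exposure.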 The conditions noted are these: autophagy, at 10 µM; % cells with GFP-LC3 spots: stronger effect = higher value; toxicity: measured here: cell loss, nuclei count.
As to `O=C(c1cccc([N+](=O)[O-])c1)N1CCN(C(=O)c2ccco2)CC1`, the % cells with GFP-LC3 spots is 0.295% (inactive) and the toxicity worked out at 7.8%.

Take `Cc1ccc(OCC(=O)Nc2ccc(-c3nc4ncccc4o3)cc2)cc1`: the % cells with GFP-LC3 spots is 13.3% (inactive) and the toxicity is -0.528%.

As to `CCNC(=S)N(CCc1c(C)[nH]c2ccc(C)cc12)Cc1ccco1`, the % cells with GFP-LC3 spots is 19.1% (active) and the toxicity was 0.117%.

Turning to `CC(=O)/C(=N\Nc1ccc(Cl)cc1Cl)Sc1cccc2cccnc12`, the % cells with GFP-LC3 spots was 80.1% (active) and the toxicity worked out at -7.61%.

`COC(=O)c1ccccc1NC(=O)c1cncc(Br)c1`: the % cells with GFP-LC3 spots was 6.11% (inactive) and the toxicity is -8.54%.

Turning to `CCN(CC(=O)NCCc1ccccc1)S(=O)(=O)c1ccccc1`, the % cells with GFP-LC3 spots was 12% (inactive) and the toxicity is 29.2%.

On to `CC(C)NC(=O)NCCCCCCS(C)=O` (configuration not stated), for which the % cells with GFP-LC3 spots was 22.5% (inactive) and the toxicity is 23.6%.

Consider `Cc1ccc(N=Cc2c(O)n(-c3nccs3)c(=O)c3ccccc23)c(C)c1`, for which the % cells with GFP-LC3 spots is 60% (active) and the toxicity stood at -7.63%.

With `CCn1c(=N)c(C(=O)NCCCOC)cc2c(=O)n3cccc(C)c3nc21`, the % cells with GFP-LC3 spots was 6.38% (inactive) and the toxicity worked out at 16.3%.

With `CC1(C)C2CCC1(C)C(OC(=O)c1ccc(O)cc1)C2` (configuration not stated), the % cells with GFP-LC3 spots is 19.1% (inactive) and the toxicity was 2.39%.

As for `O=C(CCn1c(=O)[nH]c2ccccc2c1=O)NCCCN1CCN(c2cccc(Cl)c2)CC1`, the % cells with GFP-LC3 spots was 7.4% (inactive) and the toxicity was found to be 9.47%.

Consider `COc1ccc(OC)c(S(=O)(=O)NCCC(C)C)c1`, for which the % cells with GFP-LC3 spots is 7.62% (inactive) and the toxicity was 7.42%.

With `CN=c1scc(-c2cc(OC)ccc2OC)n1/N=C/c1c(C)[nH]c2ccccc12`, the % cells with GFP-LC3 spots is 8.49% (inactive) and the toxicity is 3.61%.

With `CCc1cccc(NC(=O)CCC(=O)O)c1`, the % cells with GFP-LC3 spots was 4.04% (inactive) and the toxicity was determined as 8.61%.

Take `CCc1ccc(Oc2coc3cc(OC(=O)c4cc5ccccc5oc4=O)ccc3c2=O)cc1`: the % cells with GFP-LC3 spots was 1.87% (inactive) and the toxicity was -5.27%.

`CCOC(=O)c1[nH]c2c(c1C)C(=O)CC(c1ccc(N(C)C)cc1)C2` (configuration not stated): the % cells with GFP-LC3 spots was 2.24% (inactive) and the toxicity is -7.4%.

Take `CCN1C(=O)/C(=C\N2CCN(c3ccccc3)CC2)SC1=S`: the % cells with GFP-LC3 spots was 1.26% (inactive) and the toxicity is -4.66%.

For `O=C(O)CSCC(=O)Nc1cccc(C(F)(F)F)c1`, the % cells with GFP-LC3 spots was 6.64% (inactive) and the toxicity is 0%.

Turning to `O=C(OCC(=O)N1CCN(C(=O)c2ccco2)CC1)c1ccccc1Cc1ccccc1`, the % cells with GFP-LC3 spots is 7.07% (inactive) and the toxicity is 4.3%.

On to `Cc1cc(C)n(-c2cc(Oc3ccccc3)ncn2)n1`, for which the % cells with GFP-LC3 spots was 4.54% (inactive) and the toxicity is -5.5%.

Turning to `Cc1cc([N+](=O)[O-])nn1Cc1ccc(F)cc1`, the % cells with GFP-LC3 spots is 11.8% (inactive) and the toxicity was 3.65%.

With `CCn1c(O)c(N=NC(=O)c2cccc(S(=O)(=O)N3CCCCC3)c2)c2ccccc21`, the % cells with GFP-LC3 spots was 17.3% (inactive) and the toxicity turned out to be 3.19%.

Consider `CCc1nc2ccccc2c(C(=O)NCc2ccc(OC)cc2)c1C`, for which the % cells with GFP-LC3 spots was 2.64% (inactive) and the toxicity was -18.8%.

Consider `CCCC(=O)NC(C)C(c1cccs1)N1CCN(c2ccccc2)CC1` (configuration not stated), for which the % cells with GFP-LC3 spots is 5.17% (active) and the toxicity is 28.7%.

Take `Cc1cc(C)c(S(=O)(=O)NCCCN2CCOCC2)cc1Br`: the % cells with GFP-LC3 spots is 19.8% (active) and the toxicity was 9.5%.

Take `Fc1cc(Br)ccc1NC(=S)Nc1cccnc1`: the % cells with GFP-LC3 spots was 4.97% (inactive) and the toxicity was -1.9%.

On to `CC/C(=N/Nc1ccccc1)c1cnnc(SC)n1`, for which the % cells with GFP-LC3 spots is 1.72% (inactive) and the toxicity came out at -12.6%.

Consider `CC(C)(C)CC(C)(C)NCC(O)COCCOc1ccc(Br)cc1` (configuration not stated), for which the % cells with GFP-LC3 spots is 10.9% (inactive) and the toxicity turned out to be 5.37%.

With `COC(=O)c1nc2n(n1)C(c1ccc([N+](=O)[O-])cc1)C(C(=O)Nc1ccc(Cl)cc1)=C(C)N2` (configuration not stated), the % cells with GFP-LC3 spots is 5.34% (inactive) and the toxicity was -5.39%.

As to `COc1ccc(C2CC(c3ccc(C)cc3)Nc3nc(N)nn32)cc1` (configuration not stated), the % cells with GFP-LC3 spots is 17.9% (inactive) and the toxicity was found to be -20.4%.

As for `C=CCn1c(CCNC(=O)c2ccccc2F)nnc1SCC(=O)Nc1ccc(OC)cc1`, the % cells with GFP-LC3 spots is 1.65% (inactive) and the toxicity is 10.4%.

As to `O=C(CSc1nnc(-c2ccncc2)n1-c1ccc(Cl)cc1)Nc1ccc(C(=O)O)cc1`, the % cells with GFP-LC3 spots is 1.88% (inactive) and the toxicity came to -0.961%.

`COC(=O)NNC1=CC(=O)CC(C)(C)C1`: the % cells with GFP-LC3 spots was 0.796% (inactive) and the toxicity turned out to be -6.02%.

In the case of `CCOC(=O)CSc1nc2c(sc(=S)n2CCc2ccccc2)c(=O)n1Cc1ccco1`, the % cells with GFP-LC3 spots was 25.9% (inactive) and the toxicity is 36.2%.

On to `COc1ccc(-c2csc(Nc3ccc(O)cc3)n2)cc1`, for which the % cells with GFP-LC3 spots was 16.2% (active) and the toxicity came out at 17.3%.

Turning to `COc1ccc(Nc2ncc(F)c(N3CCOCC3)n2)cc1`, the % cells with GFP-LC3 spots was 7.22% (inactive) and the toxicity was 8.68%.

For `CCOCCCNC(=O)C(NC(=O)c1ccc(=O)[nH]c1)c1ccc(C)cc1` (configuration not stated), the % cells with GFP-LC3 spots was 3.93% (inactive) and the toxicity is -0.266%.

As for `O=[N+]([O-])c1ccc(Sc2n[nH]c(-c3ccco3)n2)nc1`, the % cells with GFP-LC3 spots was 0% (inactive) and the toxicity was 4.9%.

Take `CCN1C(=O)/C(=C2/Sc3ccc(OC)cc3N2C)SC1=Nc1ccc(C)cc1`: the % cells with GFP-LC3 spots is 24.8% (active) and the toxicity worked out at -15%.

In the case of `O=C(CN1C(=O)C2C3CCC(C3)C2C1=O)Oc1ccc2ccccc2c1` (configuration not stated), the % cells with GFP-LC3 spots is 18.4% (active) and the toxicity came to -20.7%.

On to `CC1=NN(C(=O)CCCc2ccccc2)C(O)(C(F)(F)F)C1` (configuration not stated), for which the % cells with GFP-LC3 spots is 4.12% (active) and the toxicity amounted to 3.92%.
